# Test results from PubChem BioAssay (NCATS).
# Values without a mark were called inactive. Results filed as inconclusive are left out. A call without a number means that no potency is given here. The source made the active and inactive calls. Calls come from the whole dose curve; as a rule, active = well fitted curve in the direction sought with a large enough effect; inconclusive = small, poorly fitted or top-dose-only effect, or another doubt; inactive = no such curve, though single readings can be large; an effect the other way counts as inactive or inconclusive.
# Assays:
# [1] = Cell Viability - H-4-II-E (AID 543);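 note: cells exposed to compound for 40 hours; nearly all actives have a fitted effect of over 35% in size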
# Procedure, shortened: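 CellTiter-Glo luminescence (intracellular ATP) measured after 40 h compound exposure at 37 °C in H-4-II-E rat hepatoma cells seeded at 1500/well. Values are AC50s fitted with the standard Hill equation.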
# [2] = Cell Viability - SH-SY5Y (AID 544); conditions: SH-SY5Y neuroblastoma cell viability; viability change, negative = cytotoxic: at 92.2 µM (top of the series);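 note: cells exposed to compound for 40 hours; nearly all actives have a fitted effect of over 55% in size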; note: potency is the fitted concentration of half-maximal effect
# Procedure, shortened: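 Cytotoxicity measured via ATP-dependent luciferase luminescence (CellTiter-Glo) following 40 h, 37 °C exposure of 1500 SH-SY5Y cells per well. Concentration-response data were fitted with the standard Hill equation to give AC50.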
# [3] = Cell Viability - Renal Proximal Tubule (AID 545);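 note: cells exposed to compound for 40 hours; nearly all actives have a fitted effect of over 40% in size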
# Procedure, shortened: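 Luminescent ATP signal (CellTiter-Glo) served as the viability read-out after 40 hr compound exposure of freshly isolated rat proximal tubule cells at 37 °C. Concentration-dependent ATP loss was fitted with the Hill equation to give AC50.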
# [4] = Cell Viability - Mesenchymal (AID 546);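 note: cells exposed to compound for 40 hours before reading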
# Procedure, shortened: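 In this qHTS cytotoxicity format, glomerulus-derived human mesenchymal kidney cells received compound for 40 hr, then luciferase-based ATP quantitation. Concentration-response data were fitted with the Hill equation.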
# [5] = Cellular Toxicity (caspase-3) HepG2 (AID 654);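 note: cells exposed to compound for 16 hours before reading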
# Procedure, shortened: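 Caspase 3/7 activation is measured as a luminescence increase (aminoluciferin substrate) after 16 h compound exposure of human hepatocarcinoma HepG2 cells. AC50 values are Hill fits, scaled between DMSO baseline and 100 uM tamoxifen stimulation.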
# [6] = Cellular Toxicity (caspase-3) Jurkat (AID 655); conditions: Jurkat caspase-3 activation, luminescence; caspase-3 activation: at 92.2 µM (top of the series), DMSO = 0%, tamoxifen = 100%;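 note: cells exposed to compound for 16 h at 37 °C before reading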
# Procedure, shortened: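 5000 Jurkat cells/well; compound 16 hr, 37 °C; Caspase-Glo 3/7 added, 20 min RT; luminescence read. Norm: DMSO = 0%, tamoxifen 100 uM = 100%. AC50, Hill model.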
# [7] = Cellular Toxicity (caspase-3) HUV-EC-C (AID 656)
# Procedure, shortened: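 qHTS; HUV-EC-C, 1000 cells/well; 5 hr settle, 16 hr cmpd, 37°C; Caspase-Glo 3/7, 20 min RT; luminescence. Norm: DMSO = 0%, tamoxifen 100 uM = 100%. Hill-fit AC50.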
# [8] = Cellular Toxicity (caspase-3) SHSY5Y (AID 657);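 note: cells exposed to compound for 16 hours at 37 °C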
# Procedure, shortened: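 qHTS, SH-SY5Y, 1500 cells/well, 5 h pre-incubation 37 °C; compound 16 h 37 °C; Caspase-Glo 3/7 1 h RT; luminescence. Norm.: DMSO = 0, 10 uM staurosporine = 100%. Hill fit → AC50.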
# [9] = Cellular Toxicity (caspase-3) BJ (AID 658);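 note: cells exposed to compound for 16 hours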
# Procedure, shortened: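 Plated BJ cells (1000/well) rested 5 hr, received compound for 16 hr at 37 °C, then Caspase-Glo 3/7 reagent for 1 hr at room temperature before luminescence reading.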
# [10] = Cellular Toxicity (caspase-3) MRC-5 (AID 659)
# Procedure, shortened: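 Apoptosis readout in MRC-5 cells: luciferase light generated after caspase 3/7 cleaves a peptide-aminoluciferin substrate, measured post 16 hr compound incubation at 37 °C.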
SMILES,Potency [1],Potency [2],Potency [3],Potency [4],Potency [5],caspase-3 activation [6],outcome [7],outcome [8],outcome [9],outcome [10]
Cc1ccc([N+](=O)[O-])c(N)c1,inactive,inactive,inactive,inactive,inactive,1.25%,inactive,inactive,inactive,inactive
Nc1cc([N+](=O)[O-])ccc1C(=O)O,inactive,inactive,inactive,inactive,inactive,-2.73%,inactive,inactive,inactive,inactive
O=C(O)c1ccc(C(=O)O)cc1,inactive,inactive,inactive,inactive,inactive,1.28%,inactive,inactive,inactive,inactive
C=CCCC,inactive,inactive,inactive,inactive,inactive,-0.379%,inactive,inactive,inactive,inactive
Cc1ccc(N(C)C)cc1,inactive,inactive,inactive,inactive,inactive,2.02%,inactive,inactive,inactive,inactive
CCCCC(CC)CNCC(CC)CCCC (stereo not given),inactive,inactive,inactive,inactive,inactive,1.24%,inactive,inactive,inactive,inactive
CC(=O)OC(C)C,inactive,inactive,inactive,inactive,inactive,-0.432%,inactive,inactive,inactive,inactive
O=c1[nH][nH]c(=O)c2cc([N+](=O)[O-])ccc12,inactive,inactive,inactive,inactive,inactive,-0.126%,inactive,inactive,inactive,inactive
CCCCCCO,inactive,inactive,inactive,inactive,inactive,-0.00564%,inactive,inactive,inactive,inactive
CCOc1ccc(NC(C)=O)cc1N,inactive,inactive,inactive,inactive,inactive,0.0364%,inactive,inactive,inactive,inactive
CC(=O)CC(C)C,inactive,inactive,inactive,inactive,inactive,-2.68%,inactive,inactive,inactive,inactive
O=[N+]([O-])c1ccc2nc[nH]c2c1,inactive,inactive,inactive,inactive,inactive,0.964%,inactive,inactive,inactive,inactive
CC(C)=CCC/C(C)=C/C=O,inactive,inactive,inactive,inactive,inactive,0.822%,inactive,inactive,inactive,inactive
C=C(C)C(=O)OCC(C)C,inactive,inactive,inactive,inactive,inactive,0.091%,inactive,inactive,inactive,inactive
CCCCCCCCC,inactive,inactive,inactive,inactive,inactive,0.991%,inactive,inactive,inactive,inactive
O=Cc1c(Cl)cccc1Cl,inactive,inactive,inactive,inactive,inactive,3.49%,inactive,inactive,inactive,inactive
Nc1cccc(O)c1,inactive,inactive,inactive,inactive,inactive,0.69%,inactive,inactive,inactive,inactive
O=C1OC(=O)c2cc([N+](=O)[O-])ccc21,inactive,inactive,inactive,inactive,inactive,-2.27%,inactive,inactive,inactive,inactive
Cc1ccc(S(=O)(=O)NC2CCCCC2)cc1,inactive,inactive,inactive,inactive,inactive,0.692%,inactive,inactive,inactive,inactive
COc1cccc(N)c1,inactive,inactive,inactive,inactive,inactive,2.35%,inactive,inactive,inactive,inactive
O=[N+]([O-])c1ccc(CCO)cc1,inactive,inactive,inactive,inactive,inactive,-1.91%,inactive,inactive,inactive,inactive
C=C(C)C(=O)OCC(C)O (stereo not given),inactive,inactive,inactive,inactive,inactive,1.29%,inactive,inactive,inactive,inactive
CC=O,inactive,inactive,inactive,inactive,inactive,-1.03%,inactive,inactive,inactive,inactive
O=[N+]([O-])c1ccc(Cl)cc1Cl,inactive,inactive,inactive,inactive,inactive,1.63%,inactive,inactive,inactive,inactive
CC1CCCO1 (stereo not given),inactive,inactive,inactive,inactive,inactive,1.31%,inactive,inactive,inactive,inactive
CCOc1cccc(N)c1,inactive,inactive,inactive,inactive,inactive,-1.1%,inactive,inactive,inactive,inactive

SMILES,Potency [1],Potency [2],Potency [3],Potency [4],Potency [5],caspase-3 activation [6],outcome [7],outcome [8],outcome [9],outcome [10]
CC(O)COC(C)(C)C (stereo not given),inactive,inactive,inactive,inactive,inactive,0.633%,inactive,inactive,inactive,inactive
O=C(Cl)c1ccccc1[N+](=O)[O-],inactive,inactive,inactive,inactive,inactive,0.685%,inactive,inactive,inactive,inactive
CC(C)(C)OC=O,inactive,inactive,inactive,inactive,inactive,-1.27%,inactive,inactive,inactive,inactive
CCCCCCC=O,inactive,inactive,inactive,inactive,inactive,0.767%,inactive,inactive,inactive,inactive
Nc1nc(CC(=O)O)cs1,inactive,inactive,inactive,inactive,inactive,0.779%,inactive,inactive,inactive,inactive
Nc1ccccc1[N+](=O)[O-],inactive,inactive,inactive,inactive,inactive,-0.598%,inactive,inactive,inactive,inactive
CCOCCO,inactive,inactive,inactive,inactive,inactive,0.459%,inactive,inactive,inactive,inactive
COc1cccc2sc(N)nc12,inactive,inactive,inactive,inactive,inactive,-0.447%,inactive,inactive,inactive,inactive
CC(C)Cc1nccs1,inactive,inactive,inactive,inactive,inactive,1.45%,inactive,inactive,inactive,inactive
Nc1ccc(F)cc1F,inactive,inactive,inactive,inactive,inactive,1.31%,inactive,inactive,inactive,inactive
O=CNc1ccccc1,inactive,inactive,inactive,inactive,inactive,0.613%,inactive,inactive,inactive,inactive
CC(=O)OCc1ccco1,inactive,31.6 µM (active),inactive,inactive,inactive,13.6%,inactive,inactive,inactive,inactive
CC(C)(O)C(=O)O,inactive,inactive,inactive,inactive,inactive,-0.979%,inactive,inactive,inactive,inactive
N#CC1(O)CCCCC1,inactive,inactive,inactive,inactive,inactive,1.9%,inactive,inactive,inactive,inactive
O=C(Cl)c1cccc([N+](=O)[O-])c1,inactive,inactive,inactive,inactive,inactive,2.23%,inactive,inactive,inactive,inactive
O=C1C=CCCC1,inactive,inactive,inactive,inactive,inactive,-0.0925%,inactive,inactive,inactive,inactive
C[C@@H]1CC2(OC[C@]3(C)O[C@H]23)O[C@H]2C[C@@]3(C)[C@@H]4CC[C@H]5C(C)(C)C(O[C@@H]6OC[C@@H](O)[C@H](O)[C@H]6O)CC[C@@]56C[C@@]46CC[C@]3(C)[C@@H]12 (stereo not given in full),inactive,inactive,inactive,inactive,inactive,2.9%,inactive,inactive,inactive,inactive
O=C(O)c1cccc([N+](=O)[O-])c1,inactive,inactive,inactive,inactive,inactive,0.351%,inactive,inactive,inactive,inactive
CCCCOCCOCCSC#N,inactive,inactive,inactive,inactive,inactive,1.11%,inactive,inactive,inactive,inactive
ClCCl,inactive,inactive,inactive,inactive,inactive,1.06%,inactive,inactive,inactive,inactive
O=C(O)c1ccccc1C(=O)O,inactive,inactive,inactive,inactive,inactive,2.22%,inactive,inactive,inactive,inactive
C1CCOC1,inactive,inactive,inactive,inactive,inactive,-0.19%,inactive,inactive,inactive,inactive
COC(=O)CCC(=O)OC,inactive,inactive,inactive,inactive,inactive,1.38%,inactive,inactive,inactive,inactive
C=C(C)C(=O)OC,inactive,inactive,inactive,inactive,inactive,1.74%,inactive,inactive,inactive,inactive
CO[Si](CCCNCCC[Si](OC)(OC)OC)(OC)OC,inactive,inactive,inactive,inactive,inactive,2.91%,inactive,inactive,inactive,inactive
